Reference: PubChem BioAssay (NCATS)
Records with an inconclusive call do not appear. A number with no mark means an inactive call. Activity calls are given as the source filed them. Calls follow the shape of the dose curve; as a rule, active = well fitted activation curve with a large enough effect; inconclusive = small, poorly fitted or top-dose-only effect; inactive = no such curve, though single readings can be large or run the other way.

Target: Arylsulfatase A (Homo sapiens) (UniProt P15289)
Assay: qHTS screen for enhancers of Arylsulfatase A (ASA1): LOPAC Validation Assay (AID 720538); as to activity change, positive = activation: 0% is about no effect
Settings: ASA enzyme activity, LOPAC qHTS enhancer assay; series mostly up to 57.5 µM; activity change, positive = activation: at the top concentration
Source text: Lysosomal storage diseases (LSDs) are caused by genetic mutations in genes encoding proteins important for normal lysosomal function. In affected patients, symptoms are usually not manifested unless the mutations result in more than 90% reduction of enzymatic activity of a specific lysosomal enzyme. […] Small molecules could function as enzyme enhancement agents by binding to and stabilizing mutant misfolded proteins in the endoplasmic reticulum (ER), allowing them to evade the ER associated degradation (ERAD), and eventually reach the lysosome. Moreover, small molecules is hypothesized to be able to enhance the residual activity of deficient lysosomal enzyme by either interacting directly with the mutant enzyme or indirectly by acting in different cellular pathways; resulting to increased levels of the mutant and partially functional protein in the lysosomal compartment.
A cell based assay in 1536 well plate format was developed to evaluate activity of the lysosomal sulfatase ASA1 enzyme. ASA1 is deficient in metachromatic leukodystrophy (MLD), an LSD characterized by progressive neurodegeneration for which specific treatment is not available. Compounds that are active may therefore have some therapeutic application for this disease. This assay was used to validate the ASA1 qHTS using the Sigma LOPAC library. In this assay increase in signal = enhanced ASA1 activity. Activation is the desired outcome for this assay.
NIH Chemical Genomics Center [NCGC]
NIH Molecular Libraries Probe Centers Network [MLPCN]
Assay Submitter (PI): Gustavo Maegawa, Johns Hopkins University School of Medicine
[2] Gieselmann V, et al. Acta Paediatr Suppl. 2008; 97: 15-21
Four microliter (~8,000 cells/well) of SV40-transformed skin fibroblasts from an MLD patient (ASA-I179S) were seeded into a 1,536 solid white plate. Cells were left to adhere for 6 hrs, followed by addition of 23 nL of compounds. Cells were incubated with compounds for 48h at 37 degree C and 5% CO2. Four microliter of 1 mM pNCS substrate/lysis buffer (0.5mM pNCS final concentration) was added and incubated for 14h at room temperature. To stop the reaction, […] of 5 N of NaOH (1N NaOH final concentration) was then added and fluorescence was measured using the ViewLux plate reader (Ex=525 nm; Em=598 nm).
Potency is read from the fitted curve at half-maximal effect.

Sequence of Arylsulfatase A (Homo sapiens) (P15289 whole entry, looked up): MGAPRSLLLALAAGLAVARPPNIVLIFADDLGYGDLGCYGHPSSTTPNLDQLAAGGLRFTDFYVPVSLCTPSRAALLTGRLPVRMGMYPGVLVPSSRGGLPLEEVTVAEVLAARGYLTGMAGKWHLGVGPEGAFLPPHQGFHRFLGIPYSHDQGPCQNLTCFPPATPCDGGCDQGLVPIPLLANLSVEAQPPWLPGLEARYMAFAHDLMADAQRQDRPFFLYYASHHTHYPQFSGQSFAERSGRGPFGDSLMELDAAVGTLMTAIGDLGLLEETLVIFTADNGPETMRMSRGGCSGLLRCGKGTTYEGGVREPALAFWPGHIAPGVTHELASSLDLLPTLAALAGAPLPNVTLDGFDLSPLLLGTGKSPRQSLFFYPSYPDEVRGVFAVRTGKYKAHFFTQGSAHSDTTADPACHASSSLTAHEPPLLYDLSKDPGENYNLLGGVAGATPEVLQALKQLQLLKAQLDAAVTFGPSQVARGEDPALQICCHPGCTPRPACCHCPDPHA

SMILES	activity change, positive = activation [%]	outcome	Potency
Cc1cc(C)c(/C=C2\C(=O)Nc3ccccc32)[nH]1	3.07		
CCNC(=O)N1CCN(CCCC(c2ccc(F)cc2)c2ccc(F)cc2)CC1		inactive	
Nc1c2c(nc3ccccc13)CCCC2O (stereo not given)	11.5		
NC(Cc1ccc(Cl)cc1)C(=O)O (stereo not given)		inactive; inhibitor; fitted 5.3582 uM	
CNCCC(Oc1ccccc1OC)c1ccccc1 (stereo not given)	-74.4		
NC(N)=N/N=C/c1c(Cl)cccc1Cl		inactive	
NC(=O)c1cn(Cc2c(F)cccc2F)nn1		inactive; inhibitor; fitted 0.3013 uM	
Cc1ccc(/C(=C\CN2CCCC2)c2ccccn2)cc1		inactive	
COCCc1ccc(OCC(O)CNC(C)C)cc1 (stereo not given)		inactive	
COc1ccc(CCN(C)CCCC(C#N)(c2cc(OC)c(OC)c(OC)c2)C(C)C)cc1OC (stereo not given)		inactive; inhibitor; fitted 4.2562 uM	
Cc1nc2c([nH]1)c(=O)n(C)c(=O)n2Cc1ccco1	-14.8		
CC[N+](C)(C)c1cccc(O)c1		inactive	
Cc1cccc(C)c1NC(=O)C(C)N (stereo not given)	-24		
CCN1CCc2nc(N)oc2CC1	2.21		
CN(C)CCCN1c2ccccc2Sc2ccccc21		inactive; inhibitor; fitted 2.6855 uM	
Cc1nnc(SCC2=C(C(=O)O)N3C(=O)[C@@H](NC(=O)Cn4cnnn4)[C@H]3SC2)s1	17.7		
Cc1nc2sccn2c(=O)c1CCN1CCC(=C(c2ccc(F)cc2)c2ccc(F)cc2)CC1	-64.5		
CCN(CC)CCNC(=O)c1cc(S(C)(=O)=O)ccc1OC	-62.5		
C[C@]12CCC(=O)C=C1CC[C@@H]1[C@@H]2C(=O)C[C@@]2(C)[C@H]1CC[C@]2(O)C(=O)CO	-4.74		
FC(F)(F)c1ccccc1-n1ccnc1	-4.96		

SMILES	activity change, positive = activation [%]	outcome	Potency
Cc1nc2ccccn2c(=O)c1CCN1CCC(C(=O)c2ccc(F)cc2)CC1			19 µM (active)
COc1ccc2c(c1OC)C(=O)O[C@@H]2[C@H]1c2c(cc3c(c2OC)OCO3)CCN1C		inactive	
CCOC(=O)C1=C(C)NC(C)=C(C(=O)OC)C1c1cccc([N+](=O)[O-])c1 (stereo not given)		inactive	
CCCCCCCC/C=C\CCCCCCCC(=O)NCc1ccc(O)c(OC)c1	-43.7		
COC(=O)[C@@H](N)Cc1ccc(O)c(O)c1			33.8 µM (active)
Cc1ccc(=O)n(-c2ccccc2)c1	-13.6		
COc1cc(C(=O)OCCCN2CCCN(CCCOC(=O)c3cc(OC)c(OC)c(OC)c3)CC2)cc(OC)c1OC	10.1		
C[N+](C)(C)CCOC(=O)CCC(=O)OCC[N+](C)(C)C	19.9		
CCO/C([O-])=N/c1c[n+](N2CCOCC2)no1	-53.5		
c1ccc2c(c1)CCCC2C1=NCCN1 (stereo not given)	-20.9		
CN(C)C(=O)Oc1ccc[n+](C)c1	-5.23		
CC(C)(C)c1ccc(C(=O)CCCN2CCC(OC(c3ccccc3)c3ccccc3)CC2)cc1		inactive	
CCn1ccnc1CC1COc2ccccc2O1 (stereo not given)	6.78		
CO[C@@]1(NC(=O)CSCC#N)C(=O)N2C(C(=O)O)=C(CSc3nnnn3C)CS[C@@H]21	-22.9		
CC(C)[N+](C)(CCOC(=O)C1c2ccccc2Oc2ccccc21)C(C)C	-26.6		
CCN(Cc1ccncc1)C(=O)C(CO)c1ccccc1 (stereo not given)	-98.7		
CCN(CC)CCOCCOC(=O)C1(c2ccccc2)CCCC1		inactive	
C[N+](C)(C)CCOC(N)=O		inactive; inhibitor; fitted 3.0131 uM	
OCCN1CCN(CCCN2c3ccccc3C=Cc3ccccc32)CC1	12.4		
COc1ccc([C@@H]2Sc3ccccc3N(CCN(C)C)C(=O)[C@@H]2OC(C)=O)cc1	-40.7		
